HCMV antiviral: blocks human cytomegalovirus replication; AID 1259415; 4.5% of 410,000 active; activity change, negative = inhibition, % at 57.5 µM; HFF cells, HCMV-luciferase reporter, 72 h; active compounds read low; in the data active means activity change below about -60%; inconclusive means no clear call, values can overlap the other calls; inactive means above about -39%
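Screen run at 2 compound doses on HFFs infected with reporter HCMV, MOI 1 PFU/cell. Luciferase activity from cell lysates at 72 h post infection gave inhibition relative to buffer-only and Salinomycin wells.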
Pf growth 96h: P. falciparum growth inhibition at 96 hours; P. falciparum luciferase reporter growth, 96 h; Potency, µM (highest dose often 28.7 µM), without a hit: top-dose activity change, negative = inhibition, most hits filed as inhibitors; 6.9% of 320,000 active; AID 504834; further: potency means the concentration at half of the fitted maximal effect
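P. falciparum expressing integrated firefly luciferase grown in erythrocytes (2% hematocrit, 0.05% parasitemia final) with compounds for 96 hours at 37 C, 5% CO2. Growth inhibition read as loss of luminescence after adding luciferase detection reagent.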
HCV inh: inhibitors of hepatitis C virus infection; Huh7.5.1 HCVcc-Cre infection, luciferase reporter, 44 h; Potency, µM (series often up to 41.8 µM), without a hit: at the highest dose activity change, negative = inhibition, usual class: inhibitors; 3.4% of 340,000 active; AID 651820; further: potency means the concentration at half of the fitted maximal effect
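Seed cells (1,000/well) for 4 h; treat with compound and infect with HCVcc-Cre, moi about 0.5. Incubate 44 h, then detect luciferase activity.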
Pf growth 48h: P. falciparum growth inhibition at 48 hours (one generation); P. falciparum luciferase growth in erythrocytes, 48 h; Potency, µM (top dose mostly 28.7 µM), without a hit: top-dose activity change, negative = inhibition, most hits filed as inhibitors; 5.9% of 310,000 active; further: potency means the concentration at half of the fitted maximal effect
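Cell-based growth assay: transgenic P. falciparum expressing firefly luciferase, cultured in red cells within RPMI 1640 containing 0.5% w/v Albumax, 24 mM bicarbonate and gentamycin. A drop in luciferase activity indicates inhibition.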
The depositor's hits bear a star; ? = inconclusive; / = no result shown; + = active, no number; ! = repeats disagree; [ ] = dose if it differs, or a comment. This is a sample that favours compounds with a hit; in the whole collection about 13% have one here. Unless noted, the call rests on the fitted dose curve; in most records, active means well fitted inhibition curve with a large enough effect; inconclusive means small, poorly fitted or top-dose-only effect, or another doubt; inactive means no such curve, though single readings can be large or run the other way. On the % scale 0 is the no-effect control and ±100 the full control effect.

SMILES	HCMV antiviral	Pf growth 96h	HCV inh	Pf growth 48h
Cc1ccc(Nc2nc(N)c([N+](=O)[O-])c(NCc3ccccc3)n2)cc1	?	?	-41%	?
Cc1ccc(S(=O)(=O)N2CCCCC2)cc1NC(=O)CN1CC=C(c2ccccc2)CC1	-36	10µM*	?	?
O=C(C1=C[C@@H](c2ccc(C(F)(F)F)cc2)C[C@@H](OCc2ccc(CO)cc2)O1)N1CCN(Cc2ccc3c(c2)OCO3)CC1	5	2.3µM*	?	?
CCOC(=O)C1CCCN(Cc2ccc(OCc3ccccc3)cc2)C1 (configuration not stated)	57	?	-30%	-42%
CCc1cc(CNC(=O)c2ccc3nc(Cc4ccc(OC)c(OC)c4)oc3c2)on1	-15	19%	4.5µM*	?
CCOc1ccc(CNC(=O)C2CCN(C(=O)N3CC(CC)Oc4ccccc43)CC2)cc1 (configuration not stated)	17	/	/	/
CCSc1ccc([C@@H]2[C@H]3C(=O)N(C)C(=O)[C@H]3[C@]3(C(=O)OC)CCCCN23)cc1OC	0	?	-11%	10µM*
Cc1cc(C)nc(-n2ncc3c2CC(c2ccccc2)CC3=O)n1 (configuration not stated)	?	?	9%	-28%
COc1ccc(CCNC(=O)C2CCCN(c3nc4c(C)cc(C)cc4s3)C2)cc1OC (configuration not stated)	55	/	/	/
CCS(=O)(=O)CCSc1nc2ccccc2o1	2	64%	-1%	2%
CCCC(=O)c1cc2c(cc1NC(=O)c1ccccc1F)OCCO2	0	12µM*	?	?
CC1CCc2nc(NC(=O)c3ccc(S(=O)(=O)N4CCCc5ccccc54)cc3)sc2C1 (configuration not stated)	-87*	?	?	?
Cc1oc(-c2cccs2)nc1CN1CCN(C(C)C)C(CCO)C1 (configuration not stated)	-30	10µM*	-3%	98%
Cc1ccc(-n2c(SCc3nc(-c4ccccc4C)no3)nnc2-c2ccncc2)cc1C	17	/	/	/
COc1cc(NC(=O)Cn2c(=O)cc(C)c3c(C)nn(-c4ccc(C)cc4)c32)cc(OC)c1	9	/	/	/
Cc1ccc(Cn2c(=O)n(Cc3ccco3)c(=O)c3sc4ccccc4c32)cc1	8	/	/	/
O=C1CN(C(=O)COC(=O)c2cccnc2Cl)c2ccccc2N1	20	10%	?	36%
CC(Oc1ccc(Cl)cc1Cl)C(=O)Nc1ccc2oc(-c3ccncc3)nc2c1 (configuration not stated)	-74*	-12%	7.1µM*	-18%
CCc1ccc(N2C(=O)c3sc4nnc(-c5ccccc5)c(=O)n4c3C2=O)cc1	-77*	36%	-16%	-9%
Cc1ccc(-n2nnnc2SC(C)C(=O)Nc2ccc(Cl)cn2)cc1 (configuration not stated)	-24	9.3µM*	-10%	?
Cc1[nH]c2c(ccc3ccccc32)c1C1C(CCN)C1(C)C (configuration not stated)	-11	/	?	10µM*
O=C1C(n2ccc3ccccc32)c2cccc(F)c2N1Cc1ccc(C(F)(F)F)cc1 (configuration not stated)	15	/	/	/
Cc1ccc(C2CC(c3ccc(NS(C)(=O)=O)cc3)=NN2C(=O)c2ccco2)cc1 (configuration not stated)	-13	?	-14%	-17%
Cc1ccc(NC(=O)/C(C#N)=C/c2ccccc2Cl)cc1C	-15	/	/	/
CN(C)c1ccc(CNC(=O)C2CCN(S(=O)(=O)c3ccc4c(ccn4C)c3)CC2)cc1	2	/	/	/
SMILES	HCMV antiviral	Pf growth 96h	HCV inh	Pf growth 48h
Cc1c(C(=O)OCc2ccccc2)[nH]c2c1C(=O)CC(c1ccco1)C2 (configuration not stated)	/	3%	?	1.5µM*
CC(C)c1ccc(Nc2cc3c(cn2)cc(-c2ccccc2)n3C)cc1	-21	/	/	/
CCS(=O)(=O)NCc1ccc2c(c1)cc(C)n2C	-25	6.6µM*	?	?
C=C/C(C)=C/C[C@H]1C(=C)CCC2[C@](C)(C(=O)O)CCC[C@@]21C (some centres not stated)	/	4%	26%	?
Cc1ccc(C(=O)OCc2cc(=O)n3nc(-c4cccs4)sc3n2)cc1	19	/	/	/
COc1ccc(NC(=O)Cn2c(=O)oc3cc(S(=O)(=O)NC4CCCC4)ccc32)cc1OC	+	/	/	/
COC(=O)NC(=S)Nc1ccc(Oc2ccc(Cl)cc2Cl)c(Cl)c1	67	13µM*	?	?
Cc1noc(C)c1COc1cccc(C(=O)Nc2ccccc2)c1	-32	?	?	?
COc1ccc(N/C(C)=C2/C(=O)C(=O)N(CCO)C2c2ccc([N+](=O)[O-])cc2)cc1 (configuration not stated)	-99*	?	-7%	-4%
CCn1cc(CCC(=O)NCc2ccccc2OC)c2ccccc21	3	?	10µM*	0%
O=C(C[C@H]1C(=O)N(Cc2ccccc2)C[C@@H]1Cc1ccccc1)Nc1ccccc1	-16	13µM*	-20%	0%
CCc1ccc(N=C2NC(=O)CC(C(=O)Nc3ccc(OC)cc3)S2)cc1 (configuration not stated)	5	/	/	/
Cc1ccc(NC(=O)CN2C(=O)CCc3cc(S(=O)(=O)N4CCCCC4)ccc32)cc1N(C)C	5	/	/	/
COc1ccc(C(C(=O)NC2CCCCC2)N(C(=O)Cc2c[nH]c3ccccc23)c2ccccc2C)cc1OC (configuration not stated)	?	13µM*	?	?
COc1ccc(C(=O)Nc2ccc3oc(-c4cccnc4)nc3c2)cc1	-19	/	/	/
CCN1CCN(c2ccc(S(=O)(=O)N3CCCCC3)cc2NC(=O)c2ccccc2)CC1	27	-13%	9%	?
Cc1cc([N+](=O)[O-])ccc1NC(=O)CSc1nccn1C	-4	/	/	/
CCOc1cc(/C=C(\C#N)C(=O)NCC2CCCO2)ccc1OCC(N)=O (configuration not stated)	-19	6%	3%	7%
O=C1CC(c2cccnc2)=NN1c1ccc(Cl)cc1Cl	-100*	27%	-1%	?
CC(C)Cc1ccc(C(C)C(=O)Nc2ccc(O)cc2)cc1 (configuration not stated)	-66*	-5%	-10%	?
O=C(O)CCC(=O)N1CCc2cc(S(=O)(=O)N3CCN(c4ccc(F)cc4)CC3)ccc21	-11	15µM*	16%	/
CC(=O)c1cccc(NC(=O)CCCSc2nc(-c3ccco3)cc(C(F)(F)F)n2)c1	-21	/	/	/
C/C(=N\NC(=O)c1cc(-c2ccc(C)s2)nc2ccccc12)c1cccnc1	-23	?	?	-6%
